Assay outcomes as filed in PubChem.
TWEAK-Fn14 inh: inhibitors of TWEAK-Fn14 signaling, primary screen, luciferase reporter cells, uHTS; TWEAK-stimulated Fn14 reporter cells, luciferase luminescence, 8 h; inhibition, % at 10 µM; actives 2% (n = 360,000); in the data active means inhibition above about 50%
KKLEB tox: cytotoxicity in KKLEB CF airway cells, primary screen, cytotoxicity control for CF NF-kB inhibitor project, cell-based, uHTS, fluorescence assay plates; AID 602141, 2011; activity change (cytotoxicity), % at 5 µM; actives 0.36% (n = 360,000); KKLEB CF airway cells viability, ATPlite luminescence, overnight; stronger effect = lower value; cells stimulated with P. aeruginosa culture filtrate;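 active means corrected activity change at or below -50% at 5 µM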
CF NFkB block: inhibitors of PAF-induced NF-kB signaling, primary screen, cell-based, GFP fluorescence, uHTS; inhibition, % at 5 µM; KKLEB NF-kB-GFP reporter, GFP fluorescence overnight; actives 0.86% (n = 360,000);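 active means at least 50% inhibition at 5 µM, scaled per plate between neutral and stimulator controls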;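 further: PAF is a Pseudomonas aeruginosa culture filtrate used as stimulus; plate controls were PAF-stimulated DMSO wells for no effect and unstimulated DMSO wells for full effect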
HIF-2a block: HIF-2a reporter inhibitors, primary screen, luminescence, 786-0 RCC cells | 786-0 RCC cells HIF-2a reporter, luciferase luminescence, overnight | inhibition, % at 18.8 µM | actives 0.72% (n = 360,000);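 active means inhibition of the luminescence signal of 40% or more relative to plate controls, in a single-dose primary screen at 18.75 µM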
TROY NFkB inh: inhibitors of TROY-driven NF-kB signaling, primary screen, Q293 LMP1-TROYcd cells, NF-kB luciferase, uHTS. Q293 LMP1-TROYcd NF-kB luciferase reporter, 4 h. inhibition, % at 10 µM. actives 0.98% (n = 360,000). AID 1347056, 2019;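 active means compounds whose plate-normalised and pattern-corrected inhibition of the luciferase reporter signal at the single screening dose is 50% or more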
Peg3 promoter: Peg3 promoter-driven luciferase inhibitors, primary screen, cell-based, HeLa, luciferase luminescence | HeLa PEG-Prom luciferase reporter, overnight | inhibition, % at 20 µM | actives 1.7% (n = 360,000) | AID 588405, 2011;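 active means inhibition of at least 50% at 20 µM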
Active calls of the source: *; . = no result shown. Shown are actives, neighbours in structure and some others; about 4% of the full set was active somewhere.

SMILES | TWEAK-Fn14 inh | KKLEB tox | CF NFkB block | HIF-2a block | TROY NFkB inh | Peg3 promoter
O=C(Nc1ccon1)c1ccc(N2CCCCC2)c([N+](=O)[O-])c1 | -11 | -10 | -7 | -252 | -54 | -314
CNc1ccc(Br)cc(C(=O)/C=C/c2cccc(OC)c2OC)c1=O | 7 | -1 | 0 | 13 | 2 | 7
C=CCN(c1ccccc1)S(=O)(=O)c1cccc(C(=O)Nc2nc3ccccc3[nH]2)c1 | 54* | 0 | 12 | 6 | 15 | 10
CN1CCN(c2ccc(NC(=O)CSc3ccccc3)cc2F)CC1 | 53* | -2 | -2 | -76 | 37 | -239
CCOC(=O)c1c(C)nc2c(C)cccn12 | 84* | 1 | 0 | 9 | . | 18
Cc1cc(N2CCN(S(=O)(=O)c3ccc(Cl)cc3)CC2)c2ccccc2n1 | 31 | -9 | 20 | 5 | 53* | 11
Cc1nc(NC(=O)c2cc3ccccc3o2)sc1C | 57* | -7 | -12 | -72 | 22 | -96
COc1ccc(C(=O)Nc2ccc(Cl)c(S(=O)(=O)Nc3ccccc3OC)c2)cc1 | 81* | -9 | 11 | 1 | 53* | 29
COc1cc(-c2cc(NC(C)=O)c3ncc(-c4ccc(C(C)=O)cc4)n3c2)cc(OC)c1OC | -1 | -4 | -19 | -27 | 0 | 48
Cc1ccc(S(=O)(=O)N(C)C[C@@H]2Oc3ccc(NC(=O)Nc4cccc5ccccc45)cc3C(=O)N([C@H](C)CO)C[C@H]2C)cc1 | 26 | 4 | 8 | 10 | -3 | 24
COc1ccc(N2CCN(C(=S)Nc3ccccc3OC)CC2)cc1 | -6 | -5 | 3 | 6 | 7 | 7
Cc1cc(OCC(=O)Nc2ccc3oc(-c4ccncc4)nc3c2)ccc1Cl | 10 | 11 | -1 | 8 | 17 | 53*
CCCCNC(=O)c1cnc(Cc2c[nH]c3ccccc23)c(I)c1 | -10 | -6 | 8 | -64 | -6 | -16
Cc1cccc(/C=N/NC(=O)CC(=O)NCCc2ccccc2)c1 | 15 | 10 | 0 | 5 | -1 | 26
CCOC(=O)c1[nH]c2cc3c(cc2c1NC(=O)CN1CCc2ccccc2C1)OCO3 | 35 | -4 | -2 | -8 | -45 | 68*
CCCn1nnc(NC(=O)Cc2ccccc2)n1 | 14 | -1 | 3 | 3 | -1 | 1
FC(F)(F)c1ccccc1Cc1c(-c2ccc(Cl)cc2)nc2c3ccccc3ccn12 | -4 | . | . | -43 | -69 | .
N=c1oc2cc(O)ccc2cc1C(=O)Nc1nc2ccccc2s1 | 53* | -6 | 6 | -202 | 50* | -250
CCOc1cccc(C(=O)Nc2ccc3ccccc3c2)c1 | 52* | -22 | 0 | -76 | 15 | -136
Cc1ccc(NC(=O)Cc2cc(C(=O)O)c3ccccc3n2)c(C)c1 | 52* | 16 | 41 | -23 | 43 | 44
CCOC1=C2[C@H](c3ccccc3F)N(S(=O)(=O)c3ccc(C)cc3)C[C@H]2n2c(=O)n(-c3ccccc3)c(=O)n2C1 | -13 | -4 | 5 | 7 | -2 | -20
Cc1ccc(C(C)C)c(OCC(=O)NN2C(=O)c3ccccc3C2=O)c1 | 3 | 10 | -9 | 17 | -5 | -5
Cc1ccc2nc(/C(C#N)=C/c3cn[nH]c3-c3ccc(F)cc3)[nH]c2c1 | 59* | -6 | -4 | -31 | 16 | 27
COc1ccc(C(=O)Nc2nnc(SCC(=O)NC3CC3)s2)cc1 | 54* | -2 | 9 | -36 | 7 | -42
N#CCC(=O)Nc1ccc(C(=O)OCC(=O)N(C2CCCCC2)C2CCCCC2)cc1 | -6 | 7 | -24 | 20 | -8 | 8
SMILES | TWEAK-Fn14 inh | KKLEB tox | CF NFkB block | HIF-2a block | TROY NFkB inh | Peg3 promoter
COc1ccc2ccccc2c1-c1sc(Nc2ccccc2)n[n+]1-c1ccc(F)cc1 | -47 | -14 | 17 | -6 | 24 | 87*
Cc1ccc(-n2nc(C)c3c(C)c(CCC(=O)Nc4ccc(CN5CCCC5)cc4)c(C)nc32)cc1 | -51 | -14 | 27 | -1 | -31 | 68*
O=C1CC(NNc2nc3ccccc3s2)C(=O)N1c1ccc(F)cc1 (stereo not given) | 16 | -2 | 7 | 12 | 69* | 4
Cc1cccc(C)c1NC(=O)C1(C)CN(S(C)(=O)=O)CC(=O)N1Cc1ccc2c(c1)OCO2 (stereo not given) | . | . | . | -13 | . | .
Clc1ccccc1Nc1nnc(-c2ccncc2)s1 | 89* | -27 | 28 | -10 | 60* | -32
Cc1ccc2nc(Cl)c3nnnn3c2c1 | -16 | -20 | 71* | -5 | 84* | 111*
COc1ccc(CC(=O)N(CCC2=CCCCC2)c2c(N)n(Cc3ccccc3)c(=O)[nH]c2=O)cc1 | -10 | 0 | -14 | 13 | -10 | 17
CC1CCC(C(C)C)C(OCC(O)CNC(C)c2ccccc2)C1 (stereo not given) | -9 | -33 | 12 | 2 | 13 | 106*
COc1ccc(Oc2c(Cl)cnn(-c3ccc(C)cc3)c2=O)cc1 | 5 | 0 | -4 | -5 | -47 | 7
COc1ccc(-c2nn(-c3ccccc3)cc2/C=N/N2C(=O)CSC2=S)cc1 | 62* | -21 | 19 | 43* | -33 | 57*
COC(=O)CNc1nc(Cl)nc(NC2CCCCC2)n1 | 0 | 16 | -1 | -12 | 3 | -18
CCOc1ccc(NC(=O)CCN2C(=S)NC(C)(C)CC2C)cc1 (stereo not given) | 94* | 3 | 10 | 8 | -2 | 1
Cn1c(-c2cccc(Br)c2)cnc1NCc1ccccc1O | -8 | -6 | 1 | -1 | 5 | 3
COc1ccc(OC)c(NC(=O)c2cccc(NC(=O)c3ccco3)c2)c1 | 0 | 6 | -19 | -7 | -3 | -16
CCc1ccc(C(C(=O)NC2CCCC2)N(C(=O)/C=C/C(=O)Nc2cc(C)on2)c2ccccc2C)cc1 (stereo not given) | 56* | -14 | 17 | 18 | 27 | 36
